This note sets out measurements from PubChem BioAssay (Tox21).

Experiment [1] is described as follows: qHTS assay to identify small molecule agonists of the vitamin D receptor (VDR) signaling pathway - cell viability counter screen (AID 743224). Further: nearly all actives have a fitted effect of over 50% in size. In outline:
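Counter screen for cytotoxicity: VDR-bla cells at 2,000 cells/well, 16 h compound exposure, then CellTiter-Glo luminescence after the beta-lactamase measurement.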
For orientation: qHTS replaces the single test concentration by a dilution series.

The nature of experiment [2]: qHTS assay to identify small molecule antagonists of the vitamin D receptor (VDR) signaling pathway - cell viability counter screen (AID 743225). Further: nearly all actives have a fitted effect of over 50% in size. Put shortly:
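VDR-UAS-bla HEK 293T cells were plated and incubated 4 h at 37C, then dosed with compound plus 3 nM (final) 1-alpha,25-dihydroxyvitamin D3 for 16 h. After the 2 h beta-lactamase read, viability in the same wells was read as CellTiter-Glo luminescence after 30 min at room temperature.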

Experiment [3] is described as follows: qHTS assay to identify small molecule agonists of the NFkB signaling pathway - cell viability counter screen (AID 1159515; calls by dose curve; further: nearly all actives have a fitted effect of over 55% in size). Put shortly: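 Counter screen run alongside the NFkB-bla agonist assay: ME-180 reporter cells exposed to compounds for 5 hr, then lysed with CellTiter-Glo in the same wells. Luminescence, read after 30 min, reflects viable cells.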
The nature of experiment [4]: qHTS assay to identify small molecule agonists of the endoplasmic reticulum stress response signaling pathway (AID 1159516; active means well fitted activation curve with a large enough effect in the signal ratio in the repeat runs, not every such curve was filed as active; the % refers to the signal ratio). In outline:
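For this screen, HeLa cells stably carrying beta-lactamase under the ER stress response element received test compounds, positive controls or DMSO for 5 hr at 37 C; B/G FRET substrate was then added and dual-wavelength emission recorded.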

Experiment [5] in a line: qHTS assay to identify small molecule agonists of the endoplasmic reticulum stress response signaling pathway - cell viability counter screen (AID 1159517; calls by dose curve; further: nearly all actives have a fitted effect of over 50% in size). In outline: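 Cpd-treated ESRE-bla HeLa (5 hr, 37 C) → LiveBLAzer 2 hr RT → CellTiter-Glo 30 min RT → luminescence.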
Experiment [6] can be described thus: qHTS assay to identify small molecule antagonists of the retinoid-related orphan receptor gamma (ROR-gamma) signaling pathway - cell viability counter screen (AID 1159520). Further: nearly all actives have a fitted effect of over 50% in size. In outline:
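Tet-on ROR gamma CHO cells (1,000/well) were plated 4 hr, given compounds in DMSO for 2 hr at 37 C, then induced with 1 uM final doxycycline for 16 hr. Viability was read as ATP by CellTiter-Glo luminescence after 30 min.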

Experiment [7] in a line: qHTS assay to identify small molecule agonists of the AP-1 signaling pathway - cell viability counter screen (AID 1159525; calls by dose curve; further: nearly all actives have a fitted effect of over 55% in size). Put shortly: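 Each titration point was normalised to DMSO and tetra n-octyl ammonium bromide controls. The read was Cell Titer Glo luminescence after 30 min at RT, following 5 h compound exposure of ME-180 AP-1-bla cells at 37 °C.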
Experiment [8] is described as follows: qHTS assay to identify small molecule agonists of the AP-1 signaling pathway (AID 1159526; calls by dose curve).
For experiment [9], the target named is Retinoic acid receptor RXR-alpha (Homo sapiens) (UniProt P19793). Description: qHTS assay to identify small molecule agonists of the RXR signaling pathway (AID 1159527; calls by dose curve; further: nearly all actives have a fitted effect of over 35% in size; further: potency means the concentration at half of the fitted maximal effect). In outline:
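GeneBLAzer RXR-alpha-UAS-bla HEK 293T cells in 2% charcoal-stripped FBS medium were exposed to compounds for 16 hr at 37 C in agonist mode. Beta-lactamase reporter read as 460/530 nm FRET ratio after 2 hr substrate loading.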

A short description of experiment [10]: qHTS assay to identify small molecule agonists of the RXR signaling pathway - cell viability counter screen (AID 1159529). Further: nearly all actives have a fitted effect of over 50% in size. In outline:
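RXR-alpha-UAS-bla HEK 293T cells in medium with 2% charcoal-stripped FBS were pre-incubated 5 hr, then compound-treated 16 hr at 37 C. Viability was read by CellTiter-Glo luminescence in the same wells as the beta-lactamase assay, with tetraoctyl ammonium bromide as positive control.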

Experiment [11] is described as follows: qHTS assay to identify small molecule antagonists of the retinoid acid receptor (RAR) signaling pathway - cell viability counter screen (AID 1159551). Further: nearly all actives have a fitted effect of over 35% in size. In outline:
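Measured by luminescent ATP detection, viability reflects C3RL4 cells treated 6 h at 37 C with test chemicals in the presence of 1 uM (final) retinol.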

Experiment [12] is described as follows: qHTS assay to identify small molecule antagonists of the retinoic acid receptor (RAR) signaling pathway (AID 1159552; further: nearly all actives have a fitted effect of over 50% in size; further: potency means the concentration at half of the fitted maximal effect). In outline:
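Retinol signaling pathway inhibitors screened in C3RL4 RARE-luciferase reporter cells seeded overnight at 37 C, then compounds added with 1 uM (final) retinol as pathway substrate. After 6 hr at 37 C, luciferase luminescence read after 30 min at room temperature.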

Experiment [13] in a line: qHTS assay to identify small molecule agonists of the retinoic acid receptor (RAR) signaling pathway (AID 1159553). Further: potency means the concentration at half of the fitted maximal effect. To be noted: C3RL4 RARE luciferase reporter, agonist, 6 h; activation: at 73.3 µM (top of the series) unless noted. In outline: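 6 hr compound exposure (DMSO vehicle) of overnight-plated C3RL4 RARE-luc cells at 37 C; luminescence quantified after 30 min RT with luciferase reagent.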

Experiment [14] can be described thus: qHTS assay to identify small molecule antagonists of the estrogen related receptor (ERR) signaling pathway from Tox21 library - cell viability counter screen (AID 1224834). Further: nearly all actives have a fitted effect of over 30% in size. Put shortly: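 Seeded ERR cells were rested 6 h at 37 C/5% CO2 before compounds, positive and negative controls or DMSO were added. Incubation continued for 17.5 h, and viability was then quantified by CellTiter-Fluor fluorescence.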

The target of experiment [15] is Luciferin 4-monooxygenase (Photinus pyralis) (UniProt P08659). Description: qHTS assay to identify small molecule inhibitors of firefly luciferase (AID 1224835). Further: nearly all actives have a fitted effect of over 25% in size. Further: potency means the concentration at half of the fitted maximal effect. In outline:
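Quantitative HTS format; KM concentrations of both substrates. Purified P. pyralis FLuc activity quantified from luminescence images.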

Experiment [16] deals with Nuclear receptor ROR-gamma (Homo sapiens) (UniProt P51449). Description: qHTS assay to identify small molecule antagonists of the retinoid-related orphan receptor gamma (ROR-gamma) signaling pathway (AID 1159521). Put shortly: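 Tet-on ROR-gamma CHO cells with ROR response element-luciferase reporter; compounds added 2 hr before 1 uM doxycycline induction, then 16 hr at 37 C. Antagonism scored as decreased ONE-Glo luminescence.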

Experiment [17] is described as follows: qHTS assay to identify small molecule agonists of the constitutive androstane receptor (CAR) signaling pathway - cell viability counter screen (AID 1224836). Further: nearly all actives have a fitted effect of over 45% in size. Put shortly: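 HepG2 cells stably carrying hCAR and a CYP2B6-2.2kb reporter; 15-concentration compounds plus PK11195 (final 0.75 uM), 23 hr at 37 C/5% CO2. Viability read by CellTiter-Fluor fluorescence.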

“And” between values parts separate entries of the source, which are not always exact repeats. Equal values may be shown once. Records with an inconclusive call do not appear. The source holds several records for some structures; these can differ, active in one and inactive in another. The source made the active and inactive calls. Unless noted, the call rests on the fitted dose curve; in most records, active means well fitted curve in the direction sought with a large enough effect in the repeat runs; inconclusive means weak or mixed curves; inactive means no such curve, though single readings can be large; an effect the other way counts as inactive or inconclusive.

Luciferin 4-monooxygenase (Photinus pyralis), sequence (P08659 whole entry, looked up): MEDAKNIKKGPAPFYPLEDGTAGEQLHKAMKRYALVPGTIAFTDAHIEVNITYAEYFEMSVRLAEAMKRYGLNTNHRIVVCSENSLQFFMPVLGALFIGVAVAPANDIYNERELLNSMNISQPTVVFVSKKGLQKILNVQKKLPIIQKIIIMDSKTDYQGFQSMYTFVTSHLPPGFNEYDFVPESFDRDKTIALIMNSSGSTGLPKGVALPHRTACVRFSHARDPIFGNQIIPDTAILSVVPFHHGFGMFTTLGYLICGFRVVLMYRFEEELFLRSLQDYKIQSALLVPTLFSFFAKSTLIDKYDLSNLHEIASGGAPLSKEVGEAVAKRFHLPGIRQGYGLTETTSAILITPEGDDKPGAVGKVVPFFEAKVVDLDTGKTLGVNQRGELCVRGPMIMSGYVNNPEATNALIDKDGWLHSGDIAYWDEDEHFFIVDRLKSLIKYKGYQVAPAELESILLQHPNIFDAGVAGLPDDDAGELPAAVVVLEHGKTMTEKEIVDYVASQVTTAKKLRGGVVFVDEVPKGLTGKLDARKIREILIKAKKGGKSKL
Retinoic acid receptor RXR-alpha (Homo sapiens), sequence (P19793 whole entry, looked up): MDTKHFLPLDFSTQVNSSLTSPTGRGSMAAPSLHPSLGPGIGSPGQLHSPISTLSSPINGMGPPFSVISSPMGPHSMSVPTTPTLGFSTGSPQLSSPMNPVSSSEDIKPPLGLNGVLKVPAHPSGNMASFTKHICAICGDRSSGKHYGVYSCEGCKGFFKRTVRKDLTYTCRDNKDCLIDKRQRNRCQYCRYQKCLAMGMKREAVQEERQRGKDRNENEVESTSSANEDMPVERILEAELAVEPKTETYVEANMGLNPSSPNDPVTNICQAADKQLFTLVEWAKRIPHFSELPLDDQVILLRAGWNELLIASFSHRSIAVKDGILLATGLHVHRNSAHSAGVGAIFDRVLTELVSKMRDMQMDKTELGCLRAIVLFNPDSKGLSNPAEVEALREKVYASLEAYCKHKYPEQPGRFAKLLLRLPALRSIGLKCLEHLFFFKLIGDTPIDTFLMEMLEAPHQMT

`C1CC2OC2CC1C1CO1` (stereo unspecified): the compound was classed as inactive in experiment [1], in experiment [2], in experiment [3], in [4], in [5] and in experiment [11]. Further, the Potency result in experiment [6], in [7], in experiment [8], in [9], in experiment [10] and in experiment [12] was “inactive” throughout. Moreover, the Potency result in [13], in experiment [14] and in [15] was “inactive” in each case.
In the case of `O=C(NC(=O)c1c(F)cccc1F)Nc1cc(Cl)c(OC(F)(F)C(F)C(F)(F)F)cc1Cl` (stereo unspecified), the outcome in experiment [1], in experiment [2], in experiment [4], in experiment [5] and in experiment [11] was inactive. The Potency entry in [6], in experiment [9], in [10], in experiment [12], in [13] and in experiment [14] was “inactive” each time. The Potency result in experiment [15] was “inactive”.
Regarding `OCCN(CCO)CCO`, the result in experiment [1], in [2], in experiment [4], in experiment [5] and in experiment [11] was inactive. In addition, the Potency result in [6], in [8], in [9], in [10], in [12] and in [13] was “inactive” in each case. The Potency entry in experiment [14] and in experiment [15] was “inactive” each time.
Consider `O=c1[nH]c(=O)[nH]c(=O)[nH]1`, for which the result in experiment [1], in [2], in experiment [4], in [5] and in experiment [11] was inactive. The Potency result in [6], in [7], in experiment [8], in experiment [9], in experiment [10] and in experiment [12] was “inactive” each time. In addition, the Potency result in [13], in experiment [14] and in experiment [15] was “inactive” throughout.
Take `CCC12COCN1COC2`: the call in experiment [1], in experiment [2], in experiment [4], in [5] and in experiment [11] was inactive. Moreover, the Potency result in [6], in [16], in experiment [7], in [8], in experiment [9] and in experiment [10] was “inactive” each time. Also, the Potency entry in [14] and in [17] was “inactive” each time.
In the case of `CCCN(CCC)N=O`, the result in experiment [1], in experiment [3], in [4], in [5] and in experiment [11] was inactive. Also, the Potency result in [6], in experiment [16], in [8], in [9], in experiment [10] and in [12] was “inactive” throughout. Besides, the Potency result in [13], in [14] and in [15] was “inactive” in each case.
On to `CCNc1nc(NC(C)C)nc(SC)n1`, for which the outcome in [1], in [4], in experiment [5] and in experiment [11] was inactive. The Potency entry in [6], in experiment [7], in [8], in [9], in experiment [10] and in experiment [14] was “inactive” in each case. Also, the Potency result in [15] and in experiment [17] was “inactive” in each case.
Take `CC(C)C#N`: the outcome in [1], in experiment [2], in experiment [4], in experiment [5] and in experiment [11] was inactive. Besides, the Potency result in [6], in [7], in experiment [8], in [10], in experiment [13] and in experiment [14] was “inactive” each time. Moreover, in experiment [15], the Potency entry was “inactive”. For the same compound, the Potency in experiment [9] was 9.26 µM (active) and inactive; in experiment [12] it was 16.3 µM (active) and inactive.
Regarding `C=CC(N)=O`, the outcome in experiment [1], in experiment [3], in experiment [4], in [5] and in experiment [11] was inactive. Further, the Potency result in [6], in [16], in experiment [8], in experiment [9], in [10] and in [12] was “inactive” throughout. In addition, the Potency result in [13], in experiment [14] and in experiment [17] was “inactive” throughout.
As for `CC(C)OC(=O)Nc1ccccc1`, the result in [1], in experiment [2], in experiment [3], in [4], in experiment [5] and in experiment [11] was inactive. For the same compound, the Potency result in experiment [6], in experiment [16], in experiment [8], in experiment [9], in experiment [10] and in experiment [12] was “inactive” throughout. For the same compound, in experiment [14], the Potency result was “inactive”. Moreover, the Potency in [13] was 30.7 µM (active); in experiment [15] it was 40 µM (active) and 35.6 µM (active).
